According to the antibiotic and cytotoxicity screens of Wong et al. (2023):
The whole screen tested about 39,000 compounds, of which about 500 (1.3%) were called active. Many of the other results were omitted from the sample, so actives are more common in it than they were.

These compounds were tested on S. aureus RN4220 (assay: growth inhibition call (relative growth <= 0.2)). Details: 50 µM.

Question: How did the growth inhibition call turn out when `CCCC1CC(C(=O)NC(C(C)O)C2OC(SC)C(O)C(O)C2O)N(C)C1.Cl` (stereo not given) was run?
Answer: active

Question: Which growth inhibition call does the source give for `CCCCOC(=O)[C@@H](N)CCC(=O)O` here?
Answer: inactive

Question: For `C[C@@H]1CN([C@H](C)CO)C(=O)c2cccc(NC(=O)Nc3ccc(C(F)(F)F)cc3)c2O[C@H]1CN(C)C(=O)Nc1ccccc1`, which growth inhibition call is on record?
Answer: inactive

Question: `CCNC(=O)[C@@H]1[C@@H](CO)[C@@H]2Cn3c(ccc(-c4ccc(OC)cc4)c3=O)[C@H]1N2S(C)(=O)=O` was tested. Which growth inhibition call did it give?
Answer: inactive

Question: `CCOc1ccc(Nc2c3ccccc3nc3ccccc23)cc1` was tested. Which growth inhibition call did it give?
Answer: inactive

Question: Which growth inhibition call does the source give for `Cc1noc(C)c1S(=O)(=O)N(C)C[C@@H]1OCCCC[C@@H](C)Oc2ccc(NS(=O)(=O)c3cn(C)cn3)cc2C(=O)N([C@@H](C)CO)C[C@H]1C` here?
Answer: inactive

Question: Which growth inhibition call does the source give for `C[C@@H]1CCCCO[C@H](CN(C)C(=O)Nc2ccc(C(F)(F)F)cc2)[C@H](C)CN([C@@H](C)CO)C(=O)c2cc(NS(=O)(=O)c3cn(C)cn3)ccc2O1` here?
Answer: inactive

Question: With `C[C@H]1CN([C@@H](C)CO)S(=O)(=O)c2ccc(C#CCN(C)C)cc2O[C@@H]1CN(C)C(=O)c1ccccc1F` as the compound, how does the growth inhibition call read?
Answer: inactive

Question: `CN[C@@H]1[C@@H](O[C@@]2(C)O[C@H](CO)[C@@H](N)[C@H](O)[C@H]2O)O[C@H]2C[C@@H](N)[C@@H](O[C@H]3[C@H](O)[C@@H](O)[C@H](N)C[C@@H]3N)O[C@@H]2[C@@H]1O` was tested. Which growth inhibition call did it give?
Answer: inactive

Question: With `C[C@@H]1CCCCO[C@@H](CN(C)C(=O)Nc2ccc(C(F)(F)F)cc2)[C@@H](C)CN([C@H](C)CO)C(=O)c2cc(NS(=O)(=O)c3cn(C)cn3)ccc2O1` as the compound, how does the growth inhibition call read?
Answer: inactive

Question: `Clc1ccc(COC(Cn2ccnc2)c2ccc(Cl)cc2Cl)c(Cl)c1.O=[N+]([O-])O` (stereo not given) was tested. Which growth inhibition call did it give?
Answer: inactive

Question: For `Cc1ccc(S(=O)(=O)Nc2ccc3c(c2)C(=O)N([C@H](C)CO)C[C@H](C)[C@H](CN(C)S(=O)(=O)c2ccc(F)cc2)OCCCC[C@@H](C)O3)cc1`, which growth inhibition call is on record?
Answer: inactive

Question: `OCc1c[nH]c2ccccc12` was tested. Which growth inhibition call did it give?
Answer: inactive

Question: How did the growth inhibition call turn out when `C[C@H]1CN([C@@H](C)CO)C(=O)c2cc(NC(=O)Cn3cnnn3)ccc2O[C@@H]1CN(C)C(=O)Nc1ccccc1` was run?
Answer: inactive

Question: Which growth inhibition call does the source give for `CCCC1CC(C(=O)NC(C(C)Cl)C2OC(SC)C(O)C(O)C2O)N(C)C1.Cl` (stereo not given) here?
Answer: active

Question: Which growth inhibition call does the source give for `CC1(C)S[C@@H]2[C@H](NC(=O)C3(N)CCCCC3)C(=O)N2[C@H]1C(=O)O` here?
Answer: active

Question: For `CC[C@H]1OC(=O)[C@H](C)[C@@H](O[C@H]2C[C@@](C)(OC)[C@@H](O)[C@H](C)O2)[C@H](C)[C@@H](O[C@@H]2O[C@H](C)C[C@H](N(C)C)[C@H]2O)[C@](C)(OC)C[C@@H](C)C(=O)[C@H](C)[C@@H](O)[C@]1(C)O`, which growth inhibition call is on record?
Answer: active

Question: Which growth inhibition call does the source give for `CCCNC(=O)N1[C@@H]2c3cccc(=O)n3C[C@H]1[C@H](CO)[C@H]2C(=O)NCC(F)(F)F` here?
Answer: inactive

Question: Which growth inhibition call does the source give for `C#CC[C@H](c1nc2cc(Cl)ccc2c(=O)n1Nc1ccccc1)N(CCCN)C(=O)c1cccc(Cl)c1F` here?
Answer: active

Question: For `CO[C@@H]1CN(C)C(=O)c2cc(NC(=O)C3CCOCC3)ccc2OC[C@@H](C)N(C(=O)Nc2ccc(C(F)(F)F)cc2)C[C@H]1C`, which growth inhibition call is on record?
Answer: active

Question: With `CN[C@@H]1[C@@H](O[C@H]2O[C@H](CO)[C@@H](N)[C@H](O)[C@H]2O)O[C@H]2C[C@@H](N)[C@H](O[C@H]3[C@H](O)[C@@H](O)[C@H](N)C[C@@H]3N)O[C@@H]2[C@@H]1O` as the compound, how does the growth inhibition call read?
Answer: inactive

Question: For `CC1=C(/C=C/C(C)=C/C=C/C(C)=C/C=C/C=C(C)/C=C/C=C(C)/C=C/C2=C(C)CCCC2(C)C)C(C)(C)CCC1`, which growth inhibition call is on record?
Answer: inactive

Question: Which growth inhibition call does the source give for `COc1nc(N)nc2c1ncn2[C@@H]1O[C@H](CO)[C@@H](O)[C@@H]1O` here?
Answer: inactive

Question: How did the growth inhibition call turn out when `C[C@@H]1CN([C@H](C)CO)C(=O)c2cc(NS(=O)(=O)c3ccccc3)ccc2O[C@@H](C)CCCCO[C@H]1CN(C)C(=O)NC1CCCCC1` was run?
Answer: inactive

Question: `C[C@H](CO)N1C[C@H](C)[C@H](CN(C)S(=O)(=O)c2cn(C)cn2)Oc2c(NS(=O)(=O)c3ccc(F)cc3)cccc2C1=O` was tested. Which growth inhibition call did it give?
Answer: inactive

Question: `COc1ccc(NC(=O)Nc2ccc3c(c2)C(=O)N([C@H](C)CO)C[C@H](C)[C@@H](CN(C)C(=O)c2ccccc2)OCCCC[C@H](C)O3)cc1` was tested. Which growth inhibition call did it give?
Answer: inactive

Question: For `COc1ccc(NC(=O)N(C)C[C@H]2OCCCC[C@H](C)Oc3ccc(NC(=O)c4ccncc4)cc3C(=O)N([C@@H](C)CO)C[C@@H]2C)cc1`, which growth inhibition call is on record?
Answer: inactive

Question: For `C[C@@H]1CCCCO[C@H](CN(C)Cc2ccc(C(F)(F)F)cc2)[C@@H](C)CN([C@@H](C)CO)C(=O)c2cc(NS(=O)(=O)c3ccc(Cl)cc3)ccc2O1`, which growth inhibition call is on record?
Answer: inactive

Question: With `COCC(=O)N1C[C@]2(C1)CN([C@@H](CO)c1[nH]c3cc(ccc3c12)OC)S(=O)(=O)C` as the compound, how does the growth inhibition call read?
Answer: inactive

Question: How did the growth inhibition call turn out when `Cn1nnnc1SCC1=C(C(=O)[O-])N2C(=O)C(NC(=O)C(OC=O)c3ccccc3)C2SC1.[Na+]` (stereo not given) was run?
Answer: active

Question: With `COCCNC(=O)c1cn(C)nc1OC` as the compound, how does the growth inhibition call read?
Answer: inactive

Question: With `O=C(CN1C(=O)c2cccc3cccc(c23)C1=O)N1CCN(CCN2C(=O)[C@@H]3[C@@H](C2=O)[C@@H]2C=C[C@@H]3C2)CC1` as the compound, how does the growth inhibition call read?
Answer: inactive

Question: `C[C@@H]1CCCCO[C@H](CN(C)S(=O)(=O)c2ccccc2)[C@@H](C)CN([C@@H](C)CO)C(=O)c2cc(NC(=O)Nc3ccccc3)ccc2O1` was tested. Which growth inhibition call did it give?
Answer: inactive

Question: `CO[C@H](CN(C)S(=O)(=O)c1cn(C)cn1)[C@H](C)CN(C(=O)Nc1ccc(C(F)(F)F)cc1)[C@H](C)CO` was tested. Which growth inhibition call did it give?
Answer: active

Question: `CC(C)(C)C(=O)C[n+]1ccc(C(N)=O)cc1` was tested. Which growth inhibition call did it give?
Answer: inactive

Question: Which growth inhibition call does the source give for `Cc1ccc(S(=O)(=O)N(C)C[C@H]2Oc3c(NS(=O)(=O)c4ccc(F)cc4)cccc3C(=O)N([C@@H](C)CO)C[C@H]2C)cc1` here?
Answer: inactive

Question: With `CC1(C)Cc2c(-c3ccccc3)c(-c3ccc(Cl)cc3)c(CC(=O)O)n2C1` as the compound, how does the growth inhibition call read?
Answer: active

Question: How did the growth inhibition call turn out when `CN(C)c1cc(CNCC(C)(C)C)c(O)c2c1C[C@H]1C[C@H]3[C@H](N(C)C)C(=O)[C@H](C(N)=O)C(=O)[C@@]3(O)C(=O)[C@@H]1C2=O` was run?
Answer: active

Question: For `C[C@@H]1CN([C@@H](C)CO)C(=O)c2cc(NC(=O)NC3CCCCC3)ccc2O[C@@H]1CN(C)Cc1ccc(Oc2ccccc2)cc1`, which growth inhibition call is on record?
Answer: inactive

Question: `C[C@H]1CN([C@@H](C)CO)S(=O)(=O)c2ccc(C#CC3(O)CCCC3)cc2O[C@H]1CN(C)C(=O)Cc1ccccc1` was tested. Which growth inhibition call did it give?
Answer: inactive

Question: `N#C[C@@H]1N[C@@H](CO)[C@@H]1c1ccccc1` was tested. Which growth inhibition call did it give?
Answer: inactive

Question: For `C[C@H](CO)N1C[C@H](C)[C@@H](CN(C)S(=O)(=O)c2cn(C)cn2)OCCCC[C@H](C)Oc2ccc(NC(=O)Nc3ccc(C(F)(F)F)cc3)cc2C1=O`, which growth inhibition call is on record?
Answer: inactive

Question: For `CCCNC(=O)N1[C@@H]2Cn3c(cccc3=O)[C@H]1[C@@H](C(=O)NCC(F)(F)F)[C@@H]2CO`, which growth inhibition call is on record?
Answer: inactive

Question: How did the growth inhibition call turn out when `FC(F)(F)c1cc(NC(=S)Nc2ccc(Br)cc2-c2nn[nH]n2)cc(C(F)(F)F)c1` was run?
Answer: active

Question: How did the growth inhibition call turn out when `CN(C)[C@@H]1C(=O)[C@@H](C(N)=O)C(=O)[C@@]2(O)C(=O)[C@H]3C(=O)c4c(O)ccc(Cl)c4[C@@H](O)[C@H]3C[C@@H]12` was run?
Answer: active

Question: How did the growth inhibition call turn out when `COc1ccc(S(=O)(=O)Nc2ccc3c(c2)C(=O)N([C@@H](C)CO)C[C@H](C)[C@H](CN(C)CC2CC2)O3)cc1` was run?
Answer: inactive

Question: `C[C@H](CO)N1C[C@H](C)[C@H](CN(C)S(=O)(=O)c2ccc(F)cc2)Oc2c(NC(=O)C3CCOCC3)cccc2C1=O` was tested. Which growth inhibition call did it give?
Answer: inactive

Question: How did the growth inhibition call turn out when `C[C@@H]1CN([C@@H](C)CO)S(=O)(=O)c2ccc(C#CCN(C)C)cc2O[C@@H]1CN(C)C(=O)C1CCCCC1` was run?
Answer: inactive

Question: How did the growth inhibition call turn out when `C[C@@H]1CN([C@@H](C)CO)C(=O)c2cccc(NC(=O)CCCCCC(=O)Nc3ccccc3N)c2O[C@@H]1CN(C)C(=O)Nc1ccc(F)cc1` was run?
Answer: inactive

Question: Which growth inhibition call does the source give for `COCCOC(=O)N1C(=O)[C@@]2(c3cc(C#Cc4ccc(OC)cc4)ccc31)[C@H](C(=O)N1CCc3cc(OC)c(OC)cc3C1)[C@H]1C(=O)O[C@H](c3ccccc3)[C@H](c3ccccc3)N1[C@@H]2c1ccc(O)cc1` here?
Answer: inactive
